# An excerpt weighted towards active compounds, which were near 3.8% of everything screened.
# aDG glyco up: increases alpha dystroglycan glycosylation; Pro5-aDG cells, alpha-DG glycosylation AlphaScreen (IIH6); 0% Pro5, 100% B10-LARGE cell signal; activation, % at 10 µM; actives 0.22% (n = 360,000); AID 624168;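 active = activation of at least 8% versus controls, or a plate z-score of at least 8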;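 also: Pro5 are CHO cells carrying HIG-tagged alpha-DG that lacks glycosylation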
# Yeast superoxide: lowers age-related superoxide in aged yeast cells; S. cerevisiae aged cells, superoxide DHE fluorescence; hits give low values; superoxide response (% of plate mean), % at 10 µM; actives 0.18% (n = 330,000); AID 2690;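 active = superoxide response under a set limit, about three screen SD below normal, cut at about 65% in these data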;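 also: yeast aged for seven days with compound at 30 °C before DHE staining; 100% = average MFI of all compound-treated wells on the plate with controls excluded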
# H9c2 protect: myocardial damage modulation in H9c2 cells. H9c2 cardiomyocytes, H2O2 injury protection, ATPLite, 2 h. protection from H2O2 cell death, % at 20 µM. actives 0.63% (n = 360,000);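 active = compounds giving at least 50% protection of heart cells from peroxide-induced death in the single-dose screen, raw or plate-pattern-corrected value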;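 also: 0% = DMSO wells with peroxide and 100% = DMSO wells without peroxide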
# SUMO Mot1 rescue: SUMOylation pathway inhibition by Mot1-301 growth rescue; growth rescue, % at 18.8 µM; S. cerevisiae Mot1-301 growth rescue, ATP luminescence, 38.5C; percent above DMSO median, 100 means doubled; actives 1% (n = 320,000); AID 2716;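 active = every valid replicate shows activation above 250% relative to neutral control wells; inactive = the rest, any valid replicate at or below 250%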;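 also: OY570 slx delta 5 strain wells were the positive control but not used for scaling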
# FAS TE block: inhibitors of human fatty acid synthase thioesterase domain; P49327; recombinant FAS-TE, OMFH fluorogenic substrate, fluorescence endpoint; inhibition, % at 15 µM; actives 0.67% (n = 360,000);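 active = compounds whose normalised, plate-corrected inhibition of enzyme fluorescence in the single-dose primary screen is 50% or more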;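 also: 0% = DMSO with enzyme and 100% = substrate without enzyme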
# MPTP inh: blocks calcium-induced mitochondrial swelling; isolated mouse mitochondria, Ca2+ swelling absorbance, 30 min; inhibition, % at 10 µM; actives 1.4% (n = 360,000); AID 602449;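 active = inhibition of 50% or more, scaled per plate between neutral and stimulator controls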;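 also: 0% = DMSO wells given calcium and 100% = 1 mM EGTA wells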
# MPTP counter: membrane potential counter-screen of mitochondrial pore inhibitors; AID 624504; shares compounds with MPTP inh; isolated mitochondria, Rhodamine 123 fluorescence; inhibition, % at 10 µM; actives 78% (n = 5,000); in the data active = inhibition above about 22%;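 also: 0% = DMSO vehicle and 100% = positive control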
# MPTP abs DR: dose response confirmation of mitochondrial permeability transition pore inhibitors; shares compounds with MPTP inh; isolated mitochondria swelling, absorbance; IC50, µM; actives 58% (n = 780); AID 651561; in the data active = IC50 below about 20 µM
# MPTP cs DR: counter-screen for mitochondrial permeability transition pore inhibitors, dose response; IC50, µM; shares compounds with MPTP inh; AID 651564; actives 49% (n = 780); isolated mitochondria counterscreen, fluorescence read-out; in the data active = IC50 below about 80 µM
# Active calls of the source: *; i = inactive; x = no result shown.
SMILES,aDG glyco up,Yeast superoxide,H9c2 protect,SUMO Mot1 rescue,FAS TE block,MPTP inh,MPTP counter,others
Cc1cc(=O)oc2cc(OCCCC[n+]3ccccc3)ccc12,-0.2,70.7,12.7,-23.5,-6.6,1.4,x,
CN1CCN(c2nc3c(c(=O)[nH]c(=O)n3C)n2Cc2ccc(Cl)cc2)CC1,-0.1,80.6,4.1,7.7,-2.1,-1.1,x,
CC1c2ccsc2CCN1S(=O)(=O)c1cccs1 (stereo not given),-0.1,96.5,2.8,1.6,6.1,2.1,x,
COc1ccccc1C(=O)Nc1cccc2cccnc12,0.1,95.5,-0.5,-7.1,24.7,2.9,x,
CC1=C(C(=O)N(C(C)C)C(C)C)CC(CC(=O)NC2CCCCC2)C(=O)N1CCC1=CCCCC1 (stereo not given),0.2,x,3.0,x,-1.3,-0.6,x,
O=C1CC(=O)Nc2cc(S(=O)(=O)N3CCOc4ccccc43)ccc2N1,0.0,115.8,18.5,81.7,-3.8,-0.4,x,
COc1cc(C(=O)NCCC(=O)NCc2cccs2)cc(OC)c1OC,0.0,x,-4.6,x,-5.3,-1.0,x,
Cc1cc(C)c(NC(=O)CC(=O)c2ccccc2)c(Cl)c1,0.2,96.2,2.9,11.6,2.4,-0.9,x,
Cc1ccc(CNc2nc(Cl)c(C#N)s2)cc1,1.2,101.1,-3.8,-5.0,4.6,67.1*,76.6*,
CC(C)CC1C(C#N)=C(N)SC(N)=C1C#N,-0.2,92.9,-10.4,-6.3,-76.6,62.2*,78.3*,
COc1ccccc1C(=O)Nc1cccc(C(=O)c2ccccc2)c1,0.0,100.8,5.7,4.6,23.8,0.5,x,
c1ccc2c(c1)oc1c(NCc3ccc4c(c3)OCO4)ncnc12,0.1,96.3,-37.2,-7.4,11.7,84.5*,109.9*,
COC(=O)c1ccc(NC(=S)NC2CCc3ccccc32)cc1 (stereo not given),0.4,100.7,-10.7,24.7,11.4,80.0*,81.3*,
CCCCCCc1cc2cc(S(=O)(=O)c3ccc(C)cc3)c(=O)oc2cc1O,0.1,110.0,-9.2,12.3,-4.1,98.6*,78.1*,
COc1cccc(-c2csc(N3CCN(C(=O)Nc4ccc(Cl)cc4)CC3)n2)c1,1.5,102.2,-12.0,4.3,25.6,88.5*,89.3*,
Fc1ccc2nc(Nc3nc4c(F)cccc4s3)sc2c1,0.0,94.7,-17.4,-1.8,5.2,95.9*,46.4*,
CCc1ccccc1NC(=O)c1ccc(CN2CCC(Cc3ccccc3)CC2)cc1,1.6,97.7,-11.3,12.6,4.4,57.2*,-14.4,
Cc1cc2nc(CCN(C(=S)NCC3CCCO3)C3CCCC3)[nH]c2cc1C (stereo not given),0.7,90.9,-3.5,-12.3,3.4,-1.0,x,
Fc1ccc2nc(Nc3ccccc3)sc2c1,0.0,86.4,-25.2,x,18.4,4.6,x,
S=C(NCc1ccccc1)Nc1cccc(Cl)c1,0.1,113.0,-12.3,-7.5,12.0,97.0*,100.9*,
O=C(NCc1ccco1)c1ccccc1NS(=O)(=O)c1ccc(Br)s1,-0.2,105.3,-18.1,0.3,-0.6,70.6*,81.1*,
CC(C)Nc1nc(-c2ccccc2)nc(-n2ccnc2)n1,1.6,92.7,12.3,-9.6,0.8,1.0,x,
Cn1c(=O)c2c(nc(NCCOc3ccc(C(C)(C)C)cc3)n2C)n(C)c1=O,4.2,102.2,-15.2,-6.3,42.3,101.1*,6.3,MPTP abs DR=2.3*;MPTP cs DR=36.4*
Cc1ccccc1CSCCNC(=S)Nc1ccccc1,0.1,91.5,-3.2,20.6,11.4,56.9*,78.4*,
Cc1ccc(NC(=O)CSc2nnc(C)c(=O)n2N)cc1Cl,1.3,98.8,4.8,-2.9,-8.3,0.1,x,
SMILES,aDG glyco up,Yeast superoxide,H9c2 protect,SUMO Mot1 rescue,FAS TE block,MPTP inh,MPTP counter,others
S=C(NCCSCc1c(Cl)cccc1Cl)Nc1ccccc1,0.5,109.0,-19.2,119.7,21.0,79.3*,86.2*,
CC(C)CC(NC(=O)C(COCc1ccccc1)NC(=O)OC(C)(C)C)C(=O)NN (stereo not given),-0.3,113.3,1.8,-3.5,-5.3,2.2,x,
Cc1ccc2nc(NC(=O)C3CCN(S(=O)(=O)c4cc([N+](=O)[O-])ccc4Cl)CC3)sc2c1,3.8,101.7,-6.7,5.1,35.3,96.8*,68.6*,
COc1ccc(NC(=O)C2CC3C=CC2C3)c([N+](=O)[O-])c1 (stereo not given),-0.1,x,-5.4,x,2.2,-0.1,x,
CC(C)C[C@H](NC(=O)OC(C)(C)C)c1nnc(SCC(=O)Nc2ccc(Br)cc2)o1,0.0,108.8,-12.7,-3.1,19.6,65.5*,69.6*,
Cc1cc2nc(-c3ccccc3)cc(=O)n2[nH]1,0.0,114.2,-11.9,-6.1,-3.4,2.6,x,
CCCC[C@@H]1CNC(=O)C(=O)N1CCc1cccc2ccccc12,x,97.8,x,4.3,x,x,x,
Cc1cc(/C=N/n2c(COc3ccccc3C)nc3ccccc3c2=O)c(O)c([N+](=O)[O-])c1,0.1,91.7,18.7,0.9,48.0,70.5*,39.2*,
COCCCN(C(=S)Nc1cc(Cl)cc(Cl)c1)C(C)c1ccncc1 (stereo not given),0.3,99.4,-0.4,10.7,-25.7,92.6*,99.2*,
COc1ccc(CSCCNC(=S)Nc2ccccc2)cc1Cl,2.7,86.3,-5.5,4.5,34.2,78.5*,90.1*,
CN(C)S(=O)(=O)c1cccc(NC(=S)NNC(=O)c2cc3ccccc3cc2O)c1,-0.1,97.2,3.2,0.0,11.0,51.7*,48.0*,
C=CCOc1ccc(C=CC(=O)c2c(O)c(OC)c(OC)c(OC)c2OC)cc1,0.1,x,-2.0,x,-1.9,0.8,x,
OCc1cn(-c2ccccc2)nc1-c1ccc(-c2nn(-c3ccccc3)cc2CO)cc1,0.0,94.2,39.2,-25.0,6.6,4.3,x,
O=c1oc2cc(Oc3c([N+](=O)[O-])cc(C(F)(F)F)cc3[N+](=O)[O-])ccc2c2c1CCCC2,0.0,105.4,-18.1,12.1,43.6,85.5*,88.6*,
Cc1ccc(NC(=O)CN(C)S(=O)(=O)c2cccs2)c(Br)c1,0.4,100.5,-3.6,-14.2,0.0,1.8,x,
O=C(Nc1nc([C@@H]2O[C@H](CO)[C@@H](O)[C@H](O)[C@H]2O)cs1)NC(c1ccccc1)c1ccccc1,0.2,x,3.3,x,-2.1,9.1,x,
O=C(NN=C(c1ccccc1)c1ccccn1)c1ccccc1,-0.6,100.8,37.1,18.0,1.0,-0.4,x,
C[C@H]1CN([C@@H](C)CO)C(=O)CCCn2nncc2CO[C@@H]1CN(C)Cc1ccc(-c2ccccc2)cc1,0.1,x,17.7,x,-7.8,-2.1,x,
c1csc(CNc2ncnc3sccc23)c1,3.9,80.8,-13.9,-30.3,-4.8,89.9*,73.1*,
Cc1cccc(Nc2nc(-c3ccccc3)c(C(=O)Nc3cccnc3)s2)c1,0.3,99.2,23.0,-15.9,31.7,-0.5,x,
